Screens: PubChem BioAssay, National Center for Advancing Translational Sciences (NCATS)
In the library only some 21% were active in any assay of this set; here they are far more common.
Pf growth 48h = P. falciparum growth inhibition at 48 hours (one generation). P. falciparum luciferase growth in erythrocytes, 48 h. Potency, µM (titrated, usually from 28.7 µM), inactives show at the highest dose activity change, negative = inhibition, hits mostly inhibitors. 310,000 tested, 5.9% active; further: potency means the concentration at half of the fitted maximal effect; on the % scale 0 is the no-effect control and ±100 the full control effect
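Parasite viability was followed by luminescence of a genomically integrated firefly luciferase. Cultures held 0.1% parasitemia at 2% hematocrit (final), incubated under 5% CO2 at 37 C.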
HCMV antiviral = inhibitors of human cytomegalovirus | AID 1259415 | 410,000 tested, 4.5% active | HFF cells, HCMV-luciferase reporter, 72 h; active compounds read low | activity change, negative = inhibition, % at 57.5 µM; in the data active means activity change below about -60%; inconclusive means no clear call, values can overlap the other calls; inactive means above about -39%; further: on the % scale 0 is the no-effect control and ±100 the full control effect
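Luciferase read-out from HCMV-luciferase-infected HFFs (MOI 1 PFU/cell) 72 h post infection at 37C; compounds added after 16 h cell attachment; activity normalized between buffer-only basal and Salinomycin (10uM) inhibitor controls.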
Pf growth 96h = inhibits malaria parasite growth, 96 h. P. falciparum luciferase reporter growth, 96 h. Potency, µM (doses to about 28.7 µM), for inactives: top-dose activity change, negative = inhibition, usual class: inhibitors. 320,000 tested, 6.9% active; further: potency means the concentration at half of the fitted maximal effect; on the % scale 0 is the no-effect control and ±100 the full control effect
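96 h incubation, 37 C, 5% CO2, of luciferase-reporter P. falciparum-infected RBCs (2% hematocrit, 0.05% parasitemia final) with test compounds; endpoint luminescence.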
Shiga toxin inh = inhibitors of Shiga toxin in Vero cells. Vero cells, Shiga toxin protein synthesis inhibition reporter. inhibition, % at 38.7 µM. 290,000 tested, 9.2% active. AID 2315; in the data active means inhibition mostly above about 28%, no sharp cut-off; inactive means mostly below about 43%; further: 0% is about no effect
CHX counter = affects cycloheximide protein synthesis inhibition readout, counter-screen. cell reporter, cycloheximide protein synthesis inhibition counterscreen. AID 2314. max response, %. 300,000 tested, 12% active; in the data active means max response mostly above about 13%, no sharp cut-off; inactive means mostly below about 14%; further: read at 38.3 µM for the half of the compounds with a filed dose; 0% is about no effect
HCV inhibitor = HCV inhibition; Huh7.5.1 HCVcc-Cre infection, luciferase reporter, 44 h; Potency, µM (highest dose often 41.8 µM), for inactives: at the highest dose activity change, negative = inhibition, usual class: inhibitors; 340,000 tested, 3.4% active; AID 651820; further: potency means the concentration at half of the fitted maximal effect; on the % scale 0 is the no-effect control and ±100 the full control effect
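Cells seeded at 1,000/well and cultured 4 h, then compounds added followed by HCVcc-Cre virus (~0.5 moi). After 44 h further culture, luciferase substrate was added, plates held 15 min at room temperature, and luminescence read for 15 sec.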
* = called active by the depositor; i = inactive; ? = inconclusive; . = no result shown. Unless noted, the call rests on the fitted dose curve; in most records, active means well fitted inhibition curve with a large enough effect; inconclusive means small, poorly fitted or top-dose-only effect, or another doubt; inactive means no such curve, though single readings can be large or run the other way.

SMILES	Pf growth 48h	HCMV antiviral	Pf growth 96h	Shiga toxin inh	CHX counter	HCV inhibitor
Cc1ccc(CSCc2ccc(C(=O)NCCc3ccc(Cl)cc3)o2)cc1	.	-11	.	.	.	.
CC1CCC(NC(=O)c2ccc3c(c2)N(Cc2ccccc2F)C(=O)c2ccccc2S3)CC1 (centres undefined)	.	67	.	.	.	.
COc1ccc(NC(=O)CSc2nc3[nH]c(=O)cc(O)c3s2)c(OC)c1	10µM*	-14	1%	.	.	-7%
Nc1ccc(-c2nc3ccc(N)cc3s2)cc1	52%	-2	300%	30	14*	?
CC(C)(C)NC(=O)C1CC(=O)N(CCc2ccc(F)cc2)C1 (centres undefined)	12%	3	-14%	1	-1	-11%
O=C(NNC(=S)NC(=O)c1ccccc1)c1ccc(O)cc1	.	30	?	13	7	?
CC(C)c1ccc(NC(=O)CCS(=O)(=O)c2ccc(Br)s2)cc1	.	-6	.	.	.	.
Clc1ccc(-n2ncc3c(NCCN4CCOCC4)ncnc32)cc1	239%	?	0%	121*	43*	?
CCCn1cccc(C(=O)Nc2ccc(OC)cc2)c1=O	8%	.	25%	53	22*	-11%
CCN1CCN(c2ccc(S(=O)(=O)N3CCCCC3)cc2NC(=O)c2ccc([N+](=O)[O-])s2)CC1	4.7µM*	-26	1.7µM*	.	.	35µM*
CC(Oc1ccc(Br)cc1)C(=O)N(Cc1nc(-c2ccccc2)no1)C(C)C (centres undefined)	.	-70*	.	.	.	.
CC1=C(C(=O)Nc2ccccc2C)C(c2ccco2)n2ncnc2N1 (centres undefined)	.	-6	.	.	.	.
CCCCNC(=S)NNC(=O)CCn1nc(C)c(Br)c1C	?	-106*	?	22	-2	17%
CCCCSc1ncnc2c1c(-c1ccccc1)cn2-c1cccc(F)c1	.	-4	.	.	.	.
COc1ccccc1NC(=O)CN1CCN(CC(=O)Nc2ccc(C)c(F)c2)CC1	?	?	?	-9	-1	?
COC(=O)C1CN(C(=O)COc2ccc(Cl)cc2C)c2ccccc2O1 (centres undefined)	15µM*	-61*	?	25	21	5%
Fc1cc(Br)ccc1Nc1c2c(nc3nc(-c4cccs4)nn13)CCCC2	.	-60*	.	.	.	.
COc1ccc(-c2cc(C)no2)cc1S(=O)(=O)NC(C)C	.	0	.	.	.	.
Cc1n[nH]c(C)c1S(=O)(=O)N1CCCC(C(=O)NCc2cccs2)C1 (centres undefined)	.	-6	28%	2	1	10%
CC(=O)NC1CC(=O)N(c2ccc3c(c2)OCCO3)C1 (centres undefined)	.	11	.	.	.	.
CCOC(=O)C(C)Sc1nc(-c2ccccc2Cl)cc(-c2ccccc2)c1C#N (centres undefined)	.	-2	.	.	.	.
COc1cccc(C(=O)COC(=O)c2ccc(NC(C)=O)cc2)c1	57%	-27	41%	13	16*	6%
COc1ccc(-c2nc3ccccc3s2)cc1NC(=O)c1ccccc1F	.	17	.	.	.	.
COc1cc(OC)cc(-c2c(-c3cccs3)c3cc(-c4cc(OC)c(OC)c(OC)c4)ccc3n2C)c1	.	-3	.	.	.	?
CCOCCCNC(=O)/C(C#N)=C/c1cc(Br)c(O)c(Br)c1	?	.	11%	-8	2	-13%
c1ccc2c(c1)[nH]c1ccccc12	.	.	.	.	.	13%
CC1CCCCN1CCNC(=O)c1ccc2c(c1)N(Cc1ccccc1F)C(=O)c1ccccc1S2=O (centres undefined)	?	?	5.9µM*	-11	-5	?
O=[N+]([O-])c1cccc(C2NCC(c3ccccc3Cl)c3c2[nH]c2ccccc32)c1 (centres undefined)	-7%	20	13µM*	-5	1	-6%
COc1cc(C)ccc1OCCON1C(=O)CCC1=O	20%	36	-8%	55	32*	17%
COc1cccc(C(C(=O)NC2CCCCC2)N(C(=O)c2ccccn2)c2cccnc2)c1 (centres undefined)	-2%	-14	1.7µM*	-22	-3	17%
